From PubChem BioAssay AID1159580 (chemical genetic matrix, 2015)
“And” between values parts separate entries of the source, which are not always exact repeats. Equal values may be shown once. Out of some 5,500 compounds screened, about 2,000 (36%) were called active. Not shown: some 18% with an inconclusive outcome. No stated cut-off is given here; in the data, active means normalized growth mostly below about 0.91 (no sharp cut-off); inconclusive means no clear call, values can overlap the other calls; inactive means mostly above about 0.92. The list shows a part of the results.

Assay: chemical genetic growth profiling, strain panel (AID 1159580);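 further: tested at 20 µM; growth read once vehicle control cultures reached saturation at 30 °C; 1 = growth at the plate median or of vehicle wells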
Settings: S. cerevisiae deletion strains, growth OD
[1] = locus YAL040C, strain CLN3, stronger effect = lower value
[2] = locus YCL061C, strain MRC1 (second series), stronger effect = lower value
[3] = locus YDR363W, strain ESC2, stronger effect = lower value
[4] = locus YER002W, strain NOP16, stronger effect = lower value
[5] = locus YGR078C, strain PAC10, stronger effect = lower value
[6] = locus YMR263W, strain SAP30, stronger effect = lower value
[7] = locus YNL175C, strain NOP13, stronger effect = lower value
[8] = locus YNL197C, strain WHI3, stronger effect = lower value
[9] = locus YNL224C, strain SQS1, stronger effect = lower value
[10] = locus YOR083W, strain WHI5 (second series), stronger effect = lower value
[11] = locus YPL055C, strain LGE1, stronger effect = lower value
[12] = locus YPL241C, strain CIN2, stronger effect = lower value

Measured: normalized growth

NCC(O)c1ccc(O)c(O)c1 (centres undefined)
inactive: [1] 1.01 and 1.02 | [2] 0.998 | [3] 0.991 | [4] 1.02 and 0.999 | [5] 1 | locus YJR075W, strain HOC1, stronger effect = lower value 1.02 | [6] 1.01 | locus YMR307W, strain GAS1, stronger effect = lower value 1.02 | locus YNL153C, strain GIM3, stronger effect = lower value 1.01 | [7] 0.999 and 1.01 | [8] 0.995 and 1.01 | [9] 0.987 and 0.982 | locus YNL322C, strain KRE1, stronger effect = lower value 0.997 and 1.02 | [10] 0.98 and 0.991 | [11] 1 | [12] 1.01

COc1cc(C(O)CN)ccc1O (centres undefined)
inactive: [1] 1.01 | [2] 1.01 | [3] 1.02 | [4] 1.04 | locus YGR229C, strain SMI1, stronger effect = lower value 1.01 | [6] 1.01 | [7] 1.02 | [8] 1.01 | [9] 1 | [10] 1.01 | [12] 1

CC(C)NC[C@H](O)c1ccc(O)c(O)c1
inactive: locus YAL013W, strain DEP1, stronger effect = lower value 1.01 | [1] 0.998 | [2] 1 | locus YDR150W, strain NUM1, stronger effect = lower value 0.99 | [3] 1 | [4] 1 | [5] 1.01 | [7] 1.02 | [8] 1.01 | [9] 1.01 | [10] 1 | [11] 0.97
